Drawing on ChEMBL document CHEMBL2218924, “A broad activity screen in support of a chemogenomic map for kinase signalling research and drug discovery” (Biochem J, 2013), this text covers residual activity for 1 compound.

Structures are written as SMILES.

For experiment [1], the target named is T1, Ephrin type-B receptor 1 (Homo sapiens) (UniProt P54762).
T1 sequence (whole entry): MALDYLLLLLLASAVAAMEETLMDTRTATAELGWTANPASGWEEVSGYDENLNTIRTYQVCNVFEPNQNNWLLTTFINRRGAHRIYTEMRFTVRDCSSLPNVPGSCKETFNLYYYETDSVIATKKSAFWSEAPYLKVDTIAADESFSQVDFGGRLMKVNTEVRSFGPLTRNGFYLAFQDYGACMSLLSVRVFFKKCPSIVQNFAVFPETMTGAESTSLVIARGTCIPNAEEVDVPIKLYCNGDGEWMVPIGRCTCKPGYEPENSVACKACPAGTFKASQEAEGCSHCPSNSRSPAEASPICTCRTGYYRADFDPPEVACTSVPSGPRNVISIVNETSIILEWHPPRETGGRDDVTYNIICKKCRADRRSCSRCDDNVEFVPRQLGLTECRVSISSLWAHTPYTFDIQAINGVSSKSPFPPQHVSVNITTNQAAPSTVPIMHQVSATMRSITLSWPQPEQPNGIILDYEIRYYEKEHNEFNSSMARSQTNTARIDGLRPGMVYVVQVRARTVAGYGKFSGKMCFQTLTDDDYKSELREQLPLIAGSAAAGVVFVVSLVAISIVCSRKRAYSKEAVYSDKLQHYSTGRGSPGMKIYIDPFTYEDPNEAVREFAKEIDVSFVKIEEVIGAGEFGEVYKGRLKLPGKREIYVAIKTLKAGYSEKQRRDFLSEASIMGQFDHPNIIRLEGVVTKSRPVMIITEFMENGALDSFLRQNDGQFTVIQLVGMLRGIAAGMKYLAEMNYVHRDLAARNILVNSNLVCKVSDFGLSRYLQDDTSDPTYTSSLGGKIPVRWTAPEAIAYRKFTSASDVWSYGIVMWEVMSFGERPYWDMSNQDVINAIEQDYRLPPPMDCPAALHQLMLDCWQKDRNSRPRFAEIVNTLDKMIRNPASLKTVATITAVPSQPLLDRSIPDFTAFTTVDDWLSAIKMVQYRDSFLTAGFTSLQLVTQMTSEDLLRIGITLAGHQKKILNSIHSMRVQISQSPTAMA
The note with it: at 10 µM.

Experiment [2] deals with T2, Ephrin type-B receptor 2 (Homo sapiens) (UniProt P29323).
T2 sequence (whole entry): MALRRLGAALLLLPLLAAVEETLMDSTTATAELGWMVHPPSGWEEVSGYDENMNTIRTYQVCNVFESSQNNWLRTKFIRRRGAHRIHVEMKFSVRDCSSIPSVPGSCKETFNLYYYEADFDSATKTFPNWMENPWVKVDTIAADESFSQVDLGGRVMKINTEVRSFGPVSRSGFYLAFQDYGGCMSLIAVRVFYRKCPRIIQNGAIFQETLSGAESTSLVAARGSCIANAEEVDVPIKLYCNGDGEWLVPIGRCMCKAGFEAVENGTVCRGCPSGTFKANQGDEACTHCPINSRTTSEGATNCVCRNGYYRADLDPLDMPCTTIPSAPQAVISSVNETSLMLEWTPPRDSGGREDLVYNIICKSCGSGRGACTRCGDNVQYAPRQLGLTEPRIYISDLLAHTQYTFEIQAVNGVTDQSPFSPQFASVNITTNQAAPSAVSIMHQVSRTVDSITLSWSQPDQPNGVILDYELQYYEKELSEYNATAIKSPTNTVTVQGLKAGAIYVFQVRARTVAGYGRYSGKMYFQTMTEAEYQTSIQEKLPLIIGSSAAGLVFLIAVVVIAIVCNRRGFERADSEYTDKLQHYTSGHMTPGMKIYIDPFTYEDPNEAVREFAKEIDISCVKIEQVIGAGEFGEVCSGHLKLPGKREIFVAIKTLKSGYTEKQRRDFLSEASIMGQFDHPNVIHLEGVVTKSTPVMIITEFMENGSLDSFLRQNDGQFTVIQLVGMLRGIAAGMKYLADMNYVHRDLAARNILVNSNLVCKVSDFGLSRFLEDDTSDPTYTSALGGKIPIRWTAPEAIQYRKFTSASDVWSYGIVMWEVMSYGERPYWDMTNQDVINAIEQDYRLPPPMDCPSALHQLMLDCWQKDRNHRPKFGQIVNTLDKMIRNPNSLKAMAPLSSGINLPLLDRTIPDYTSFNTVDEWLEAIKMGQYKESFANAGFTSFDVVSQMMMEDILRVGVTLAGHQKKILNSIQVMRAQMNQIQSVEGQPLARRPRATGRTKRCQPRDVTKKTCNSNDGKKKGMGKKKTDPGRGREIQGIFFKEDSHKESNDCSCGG
Conditions: at 1 µM; call rule not given here.

Experiment [3] concerns the target T2, Ephrin type-B receptor 2 (Homo sapiens). The note with it: at 10 µM.
Experiment [4] addresses T3, Ephrin type-B receptor 3 (Homo sapiens) (UniProt P54753).
T3 sequence (whole entry): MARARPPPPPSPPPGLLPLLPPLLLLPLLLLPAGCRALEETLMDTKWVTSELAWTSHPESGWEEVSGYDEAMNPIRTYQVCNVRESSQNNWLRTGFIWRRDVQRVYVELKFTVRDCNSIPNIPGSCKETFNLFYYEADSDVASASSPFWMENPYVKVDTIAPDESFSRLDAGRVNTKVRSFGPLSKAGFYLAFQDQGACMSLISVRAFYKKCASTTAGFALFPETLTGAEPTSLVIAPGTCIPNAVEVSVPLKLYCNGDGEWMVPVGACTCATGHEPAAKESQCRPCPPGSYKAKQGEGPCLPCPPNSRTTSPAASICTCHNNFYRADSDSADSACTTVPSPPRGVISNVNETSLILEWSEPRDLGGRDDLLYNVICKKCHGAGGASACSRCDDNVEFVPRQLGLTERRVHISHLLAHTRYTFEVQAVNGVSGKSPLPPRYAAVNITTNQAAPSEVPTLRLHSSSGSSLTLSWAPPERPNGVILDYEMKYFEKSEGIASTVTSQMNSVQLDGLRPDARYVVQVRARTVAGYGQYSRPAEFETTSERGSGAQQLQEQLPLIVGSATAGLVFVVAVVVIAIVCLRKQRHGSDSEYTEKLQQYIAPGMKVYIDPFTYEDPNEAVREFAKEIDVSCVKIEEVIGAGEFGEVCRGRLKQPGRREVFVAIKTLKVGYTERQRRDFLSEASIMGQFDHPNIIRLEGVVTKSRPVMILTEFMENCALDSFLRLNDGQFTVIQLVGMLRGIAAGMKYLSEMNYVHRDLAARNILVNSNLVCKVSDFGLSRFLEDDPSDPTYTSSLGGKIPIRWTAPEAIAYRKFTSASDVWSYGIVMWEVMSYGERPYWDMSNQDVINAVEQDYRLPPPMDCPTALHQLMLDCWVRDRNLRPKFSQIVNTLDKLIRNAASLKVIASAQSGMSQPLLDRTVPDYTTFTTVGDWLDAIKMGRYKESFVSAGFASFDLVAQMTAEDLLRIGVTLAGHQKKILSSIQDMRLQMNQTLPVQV
The note with it: at 1 µM.

The target of experiment [5] is T3, Ephrin type-B receptor 3 (Homo sapiens). Conditions: at 10 µM.
Experiment [6] addresses T4, Ephrin type-B receptor 4 (Homo sapiens) (UniProt P54760).
T4 sequence (whole entry): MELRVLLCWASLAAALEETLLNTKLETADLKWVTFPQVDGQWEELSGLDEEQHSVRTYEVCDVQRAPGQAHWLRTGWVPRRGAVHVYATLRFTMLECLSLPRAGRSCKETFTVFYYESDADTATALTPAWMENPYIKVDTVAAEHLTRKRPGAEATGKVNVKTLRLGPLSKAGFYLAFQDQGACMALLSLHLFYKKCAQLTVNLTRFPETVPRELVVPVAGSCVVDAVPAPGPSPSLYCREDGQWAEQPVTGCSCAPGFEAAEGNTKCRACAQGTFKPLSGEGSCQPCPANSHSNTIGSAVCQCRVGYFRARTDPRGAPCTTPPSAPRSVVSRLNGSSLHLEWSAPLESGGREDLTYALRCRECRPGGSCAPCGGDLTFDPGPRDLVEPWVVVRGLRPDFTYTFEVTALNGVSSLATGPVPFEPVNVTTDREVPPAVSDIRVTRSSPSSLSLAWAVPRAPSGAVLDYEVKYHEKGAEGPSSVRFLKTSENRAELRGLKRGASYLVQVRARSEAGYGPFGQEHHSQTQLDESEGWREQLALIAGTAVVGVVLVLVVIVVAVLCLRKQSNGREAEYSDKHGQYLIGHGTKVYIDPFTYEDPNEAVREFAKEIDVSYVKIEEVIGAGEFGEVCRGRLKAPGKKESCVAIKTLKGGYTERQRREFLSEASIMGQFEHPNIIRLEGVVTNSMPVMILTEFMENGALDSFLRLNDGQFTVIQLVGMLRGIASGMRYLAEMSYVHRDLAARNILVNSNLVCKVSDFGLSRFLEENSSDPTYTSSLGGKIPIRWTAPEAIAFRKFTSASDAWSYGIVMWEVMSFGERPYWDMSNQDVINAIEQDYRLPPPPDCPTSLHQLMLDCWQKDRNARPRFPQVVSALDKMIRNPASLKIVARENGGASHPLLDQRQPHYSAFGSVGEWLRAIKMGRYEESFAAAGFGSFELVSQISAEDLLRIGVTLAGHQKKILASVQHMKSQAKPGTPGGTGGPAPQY
The note with it: at 1 µM.

The target in experiment [7] is T4, Ephrin type-B receptor 4 (Homo sapiens). The note with it: at 10 µM.
The target of experiment [8] is Receptor tyrosine-protein kinase erbB-4 (Homo sapiens) (UniProt Q15303). The note with it: at 1 µM.
The target is the same in experiment [9]. Conditions: at 10 µM.
The target in experiment [10] is Focal adhesion kinase 1 (Homo sapiens) (UniProt Q05397). The note with it: at 1 µM.
Focal adhesion kinase 1 (Homo sapiens), sequence (Q05397 2-1052 limits assumed): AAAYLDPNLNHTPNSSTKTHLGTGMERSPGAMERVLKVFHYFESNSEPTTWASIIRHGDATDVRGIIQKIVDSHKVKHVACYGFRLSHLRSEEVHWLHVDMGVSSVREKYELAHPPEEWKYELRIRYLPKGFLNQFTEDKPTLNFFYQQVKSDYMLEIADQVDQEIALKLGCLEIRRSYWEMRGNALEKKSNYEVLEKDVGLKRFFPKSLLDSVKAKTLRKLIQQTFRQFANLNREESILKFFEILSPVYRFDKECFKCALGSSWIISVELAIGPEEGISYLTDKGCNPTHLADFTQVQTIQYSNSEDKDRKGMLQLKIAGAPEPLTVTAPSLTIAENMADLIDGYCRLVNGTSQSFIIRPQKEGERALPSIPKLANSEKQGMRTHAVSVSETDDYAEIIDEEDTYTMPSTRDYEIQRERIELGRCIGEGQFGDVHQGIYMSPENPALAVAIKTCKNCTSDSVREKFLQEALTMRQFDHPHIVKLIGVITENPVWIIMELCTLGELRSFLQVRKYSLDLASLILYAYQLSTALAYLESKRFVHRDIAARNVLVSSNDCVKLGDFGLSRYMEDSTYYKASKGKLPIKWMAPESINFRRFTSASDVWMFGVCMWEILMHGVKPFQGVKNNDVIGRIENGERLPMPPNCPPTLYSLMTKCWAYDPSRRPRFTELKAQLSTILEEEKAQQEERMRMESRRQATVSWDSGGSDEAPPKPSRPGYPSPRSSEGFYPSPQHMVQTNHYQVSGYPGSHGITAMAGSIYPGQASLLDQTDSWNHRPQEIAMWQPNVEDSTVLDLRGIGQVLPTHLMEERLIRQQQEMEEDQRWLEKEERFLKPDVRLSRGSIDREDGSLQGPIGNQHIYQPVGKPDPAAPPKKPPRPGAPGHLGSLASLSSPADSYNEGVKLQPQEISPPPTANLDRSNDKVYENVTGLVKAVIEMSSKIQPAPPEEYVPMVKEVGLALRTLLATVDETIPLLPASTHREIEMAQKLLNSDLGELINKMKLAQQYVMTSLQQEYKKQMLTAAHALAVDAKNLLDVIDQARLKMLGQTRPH

Receptor tyrosine-protein kinase erbB-4 (Homo sapiens), sequence (Q15303 whole entry): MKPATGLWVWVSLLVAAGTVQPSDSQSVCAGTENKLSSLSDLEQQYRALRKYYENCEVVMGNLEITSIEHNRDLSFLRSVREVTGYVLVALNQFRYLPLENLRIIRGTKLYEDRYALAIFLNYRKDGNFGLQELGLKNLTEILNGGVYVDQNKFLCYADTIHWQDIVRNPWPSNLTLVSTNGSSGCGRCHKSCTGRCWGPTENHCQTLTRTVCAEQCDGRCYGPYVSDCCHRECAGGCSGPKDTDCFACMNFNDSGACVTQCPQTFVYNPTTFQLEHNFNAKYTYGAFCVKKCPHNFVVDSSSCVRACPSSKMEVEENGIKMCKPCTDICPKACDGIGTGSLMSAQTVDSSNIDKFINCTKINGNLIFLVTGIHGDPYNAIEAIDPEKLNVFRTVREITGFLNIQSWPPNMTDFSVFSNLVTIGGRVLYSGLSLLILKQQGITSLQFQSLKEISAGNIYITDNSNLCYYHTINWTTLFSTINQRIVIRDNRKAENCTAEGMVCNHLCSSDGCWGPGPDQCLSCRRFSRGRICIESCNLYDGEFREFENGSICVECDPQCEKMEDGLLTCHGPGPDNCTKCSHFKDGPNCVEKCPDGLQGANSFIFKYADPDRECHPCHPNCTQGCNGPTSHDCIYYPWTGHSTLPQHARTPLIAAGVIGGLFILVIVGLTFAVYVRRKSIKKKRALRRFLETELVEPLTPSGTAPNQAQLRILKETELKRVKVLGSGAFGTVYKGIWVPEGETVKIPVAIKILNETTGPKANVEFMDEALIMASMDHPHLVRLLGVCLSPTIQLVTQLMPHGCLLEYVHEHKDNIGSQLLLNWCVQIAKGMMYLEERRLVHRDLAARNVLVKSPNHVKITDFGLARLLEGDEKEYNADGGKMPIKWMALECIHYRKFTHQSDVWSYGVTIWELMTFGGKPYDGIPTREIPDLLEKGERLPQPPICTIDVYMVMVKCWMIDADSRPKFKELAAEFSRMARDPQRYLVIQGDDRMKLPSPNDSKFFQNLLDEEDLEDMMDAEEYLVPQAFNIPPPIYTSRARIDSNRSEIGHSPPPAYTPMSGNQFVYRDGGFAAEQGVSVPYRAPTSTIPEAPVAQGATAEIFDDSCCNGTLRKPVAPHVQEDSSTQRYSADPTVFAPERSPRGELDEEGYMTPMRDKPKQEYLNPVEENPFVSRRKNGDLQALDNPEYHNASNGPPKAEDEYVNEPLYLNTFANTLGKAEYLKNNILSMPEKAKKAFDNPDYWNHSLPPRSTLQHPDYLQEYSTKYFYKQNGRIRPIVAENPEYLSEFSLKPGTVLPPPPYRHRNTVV

As to `CCN(CC)CCCCN1c2ccccc2Oc2ccc(Cl)cc21`, the residual activity (usually the signal under treatment as a percentage of the control signal) in experiment [1] is 117%; in experiment [2], 122%; in experiment [3] it was 121%; in [4], 106% (inactive); in experiment [5], 132%; in experiment [6], 109%. For the same compound, the residual activity came out at 133% in [7], 102% in experiment [8], 95% in experiment [9] and 144% in experiment [10].
